Results reported in PubChem BioAssay AID504715 (Sanford-Burnham Center for Chemical Genomics, 2011).
The list shows a part of the results. Active and inactive are the calls of the source.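 The calls were made as follows: active = compounds giving 40% or more inhibition at 20 µM in any one of the three replicates; inactive = the rest.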

Each compound was assayed against Uracil-DNA glycosylase (Escherichia coli (strain K12)) (UniProt P12295) (assay: E. coli UDG inhibitors, confirmation, counter-screen for APOBEC3G inhibitor project, biochemical, single concentration, fluorescence, FAM/TAMRA oligo (AID 504715;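 also: plate controls were DMSO wells with UDG and oligo for no effect and DMSO wells lacking both for full effect; inhibitors lower the FAM signal released by uracil excision and alkaline cleavage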)). Conditions: UDG counterscreen, at 20 µM, stronger effect = higher value.
Uracil-DNA glycosylase (Escherichia coli (strain K12)), sequence (P12295 whole entry, looked up): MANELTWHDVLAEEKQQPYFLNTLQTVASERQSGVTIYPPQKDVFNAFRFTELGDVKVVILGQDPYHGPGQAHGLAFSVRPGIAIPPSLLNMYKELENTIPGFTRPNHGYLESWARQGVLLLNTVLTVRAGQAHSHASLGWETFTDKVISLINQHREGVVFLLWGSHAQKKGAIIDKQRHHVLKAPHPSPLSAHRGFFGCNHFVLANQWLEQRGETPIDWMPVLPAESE

SMILES | inhibition
CC1=C/C(=N\OS(=O)(=O)c2ccccc2)C=CC1=O | 1.47% (inactive)
COc1ccc(N2C(=O)CC(Sc3n[nH]c(-c4ccc(C)cc4)n3)C2=O)cc1 (stereo unspecified) | -1.53% (inactive)
Cc1ccnc(-n2sc3ccccc3c2=O)n1 | -5.94% (inactive)
CCc1c(C)[nH]c(=S)c(C#N)c1C | -0.5% (inactive)
Nc1ccccc1SC(C[N+](=O)[O-])c1ccccc1 (stereo unspecified) | -4.66% (inactive)
S=c1[nH]nc(Nc2ccccc2)s1 | 6.03% (inactive)
COCc1c(N)c(C)nc(Cl)c1C#N | -3.83% (inactive)
S=c1[nH]nc(-c2ccncc2)n1/N=C/c1ccccc1Cl | -3.82% (inactive)
S=c1[nH]nc(-c2cc(-c3ccccc3)n[nH]2)n1/N=C/c1c2ccccc2cc2ccccc12 | 7.23% (inactive)
CCOC(=O)c1sc(=S)n2c1[nH]c(=O)c1ccc(C(=O)OC)cc12 | 1.35% (inactive)
S=c1[nH]ccn1-c1ccc(Cl)cc1 | 2.81% (inactive)
CC(C)(C)c1nnc(NC(=O)C2c3ccccc3Oc3ccccc32)s1 | -3.35% (inactive)
CC(=O)N(C1=C(Cl)C(=O)c2ccccc2C1=O)c1ccc(C(=O)O)cc1 | -2.05% (inactive)
S=c1[nH]nc(-c2ccco2)n1/N=C/c1ccccc1 | -2.84% (inactive)
S=c1[nH]nc(-c2ccc(Cl)cc2)n1CC1CCCO1 (stereo unspecified) | 2.84% (inactive)
Cc1ccc(S(=O)(=O)N(C)CC(=O)NCCc2c[nH]c3ccccc23)cc1 | -2.52% (inactive)
O=C1CC(Sc2ncn[nH]2)C(=O)N1c1ccccc1 (stereo unspecified) | -0.97% (inactive)
COc1ccc(OCc2n[nH]c(=S)n2N)cc1 | -3.03% (inactive)
COc1ccc(OCc2nnc3n2N=C(c2ccccc2)C(CC(=O)O)S3)cc1 (stereo unspecified) | -3.19% (inactive)
O=C(Cn1cnc([N+](=O)[O-])n1)NCCc1ccccc1 | 5.33% (inactive)
Cc1cccc(-n2c(N)c(C(=O)N3CCN(C)CC3)sc2=S)c1 | -3.91% (inactive)
